Data from the supplement of paper PMC12645437, “Orthogonal IMiD-Degron Pairs Induce Selective Protein Degradation in Cells” (ACS Chemical Biology, 2025).
The full ranking holds about 8,300 sequences; the median of “log2 fold change of degron read counts, EGFP-low vs EGFP+ sorted cells (limma voom), compound-induced degradation” is about -1.1, and the highest 2% start at about 3.2. The list comes from a sample in which the highest values are over-represented; it also holds similar and randomly drawn sequences.

T1: CRBN, Q96SW2
T1 chain: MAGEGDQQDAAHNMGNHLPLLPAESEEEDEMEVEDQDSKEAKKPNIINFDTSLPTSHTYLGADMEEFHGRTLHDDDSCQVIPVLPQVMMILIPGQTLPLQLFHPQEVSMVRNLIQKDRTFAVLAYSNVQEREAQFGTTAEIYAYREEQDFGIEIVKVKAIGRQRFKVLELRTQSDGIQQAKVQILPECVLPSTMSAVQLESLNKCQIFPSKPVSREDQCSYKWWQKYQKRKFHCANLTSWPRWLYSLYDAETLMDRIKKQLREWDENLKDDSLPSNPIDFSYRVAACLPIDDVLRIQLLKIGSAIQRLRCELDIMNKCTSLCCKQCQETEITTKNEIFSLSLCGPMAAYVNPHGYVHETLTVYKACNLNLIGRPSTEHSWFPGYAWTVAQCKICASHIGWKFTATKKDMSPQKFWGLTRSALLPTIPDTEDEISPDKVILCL

B1: 46F_47D_49P_50I_52G_53R_54E_55F_67L_, Q9UKT9 (peptide)
chain: FDCPICGREFTQKGNLLRHIKL
B2: 46F_47Q_49P_50I_52G_53H_54K_55F_67L_, Q9UKT9 (peptide)
chain: FQCPICGHKFTQKGNLLRHIKL
B3: 46F_47D_49D_50I_52G_53A_54T_55F_67L_, Q9UKT9 (peptide)
chain: FDCDICGATFTQKGNLLRHIKL
B4: 46F_47I_49N_50Q_52G_53A_54G_55F_67L_, Q9UKT9 (peptide)
chain: FICNQCGAGFTQKGNLLRHIKL
B5: 46F_47Y_49P_50I_52G_53H_54N_55F_67L_, Q9UKT9 (peptide)
chain: FYCPICGHNFTQKGNLLRHIKL
B6: 46L_47V_49P_50I_52G_53F_54P_55C_67L_, Q9UKT9 (peptide)
chain: LVCPICGFPCTQKGNLLRHIKL
B7: 46L_47M_49P_50I_52G_53F_54S_55C_67L_, Q9UKT9 (peptide)
chain: LMCPICGFSCTQKGNLLRHIKL
B8: 46L_47K_49P_50I_52G_53F_54S_55C_67L_, Q9UKT9 (peptide)
chain: LKCPICGFSCTQKGNLLRHIKL
B9: 46L_47G_49P_50I_52G_53F_54E_55C_67L_, Q9UKT9 (peptide)
chain: LGCPICGFECTQKGNLLRHIKL
B10: 46L_47H_49P_50I_52G_53F_54S_55C_67L_, Q9UKT9 (peptide)
chain: LHCPICGFSCTQKGNLLRHIKL
B11: 46L_47I_49P_50I_52G_53F_54S_55C_67L_, Q9UKT9 (peptide)
chain: LICPICGFSCTQKGNLLRHIKL
B12: 46L_47G_49P_50I_52G_53F_54S_55C_67L_, Q9UKT9 (peptide)
chain: LGCPICGFSCTQKGNLLRHIKL
B13: 46L_47L_49P_50I_52G_53F_54S_55C_67L_, Q9UKT9 (peptide)
chain: LLCPICGFSCTQKGNLLRHIKL
B14: 46L_47S_49P_50I_52G_53F_54S_55C_67L_, Q9UKT9 (peptide)
chain: LSCPICGFSCTQKGNLLRHIKL
B15: 46L_47D_49P_50I_52G_53F_54S_55C_67L_, Q9UKT9 (peptide)
chain: LDCPICGFSCTQKGNLLRHIKL
B16: 46L_47E_49P_50I_52G_53F_54S_55C_67L_, Q9UKT9 (peptide)
chain: LECPICGFSCTQKGNLLRHIKL
B17: 46L_47A_49P_50I_52G_53F_54S_55C_67L_, Q9UKT9 (peptide)
chain: LACPICGFSCTQKGNLLRHIKL
B18: 46L_47T_49E_50I_52G_53F_54W_55C_67L_, Q9UKT9 (peptide)
chain: LTCEICGFWCTQKGNLLRHIKL
B19: 46F_47D_49D_50I_52G_53A_54A_55F_67L_, Q9UKT9 (peptide)
chain: FDCDICGAAFTQKGNLLRHIKL
B20: 46F_47R_49E_50I_52G_53H_54V_55F_67L_, Q9UKT9 (peptide)
chain: FRCEICGHVFTQKGNLLRHIKL
B21: 46F_47M_49N_50V_52G_53A_54A_55F_67L_, Q9UKT9 (peptide)
chain: FMCNVCGAAFTQKGNLLRHIKL
B22: 46F_47T_49E_50V_52G_53A_54G_55F_67L_, Q9UKT9 (peptide)
chain: FTCEVCGAGFTQKGNLLRHIKL
B23: 46F_47N_49D_50V_52G_53A_54F_55F_67L_, Q9UKT9 (peptide)
chain: FNCDVCGAFFTQKGNLLRHIKL
B24: 46L_47D_49N_50Q_52G_53F_54C_55C_67L_, Q9UKT9 (peptide)
chain: LDCNQCGFCCTQKGNLLRHIKL
B25: 46F_47T_49E_50I_52G_53A_54W_55F_67L_, Q9UKT9 (peptide)
chain: FTCEICGAWFTQKGNLLRHIKL
B26: 46F_47R_49S_50V_52G_53H_54L_55F_67L_, Q9UKT9 (peptide)
chain: FRCSVCGHLFTQKGNLLRHIKL
B27: 46L_47Y_49N_50Q_52G_53F_54Q_55C_67L_, Q9UKT9 (peptide)
chain: LYCNQCGFQCTQKGNLLRHIKL
B28: 46L_47Y_49P_50I_52G_53F_54S_55C_67L_, Q9UKT9 (peptide)
chain: LYCPICGFSCTQKGNLLRHIKL
B29: 46L_47W_49P_50I_52G_53F_54E_55C_67L_, Q9UKT9 (peptide)
chain: LWCPICGFECTQKGNLLRHIKL
B30: 46L_47Q_49P_50I_52G_53F_54W_55C_67L_, Q9UKT9 (peptide)
chain: LQCPICGFWCTQKGNLLRHIKL
B31: 46L_47T_49P_50I_52G_53F_54S_55C_67L_, Q9UKT9 (peptide)
chain: LTCPICGFSCTQKGNLLRHIKL
B32: 46L_47W_49P_50I_52G_53F_54S_55C_67L_, Q9UKT9 (peptide)
chain: LWCPICGFSCTQKGNLLRHIKL
B33: 46L_47T_49P_50I_52G_53F_54E_55C_67L_, Q9UKT9 (peptide)
chain: LTCPICGFECTQKGNLLRHIKL
B34: 46L_47Q_49P_50I_52G_53F_54G_55C_67L_, Q9UKT9 (peptide)
chain: LQCPICGFGCTQKGNLLRHIKL
B35: 46L_47Q_49P_50I_52G_53F_54S_55C_67L_, Q9UKT9 (peptide)
chain: LQCPICGFSCTQKGNLLRHIKL
B36: 46L_47Y_49P_50I_52G_53F_54E_55C_67L_, Q9UKT9 (peptide)
chain: LYCPICGFECTQKGNLLRHIKL

Biological target: T1, CRBN, Q96SW2
Assay: log2 fold change of degron read counts, EGFP-low vs EGFP+ sorted cells (limma voom), compound-induced degradation; higher = more compound-induced degradation of the degron-EGFP fusion; degrons are variants of IKZF1/3 zinc finger 2; compound dose not given here
Settings: Jurkat, 18 h
Description: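 Pooled library of 8380 IKZF3 ZF2 degron mutants (positions 146-167 varied within the IKZF3 130-189 degron; only the varied core is printed, flanks not printed) fused to EGFP with IRES-mCherry, lentivirally expressed in Jurkat cells. mCherry+ cells were treated with one IMiD compound for 18 h (dose not stated) and FACS-sorted into EGFP-low and EGFP+ populations. Degron sequences were counted by NGS, and log2FC (EGFP-low vs EGFP+) was estimated by limma voom over 3 biological replicates.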

[1] = compound: compound 19 (5-tert-butyl-thalidomide)
[2] = compound: compound 22 (5-morpholino-thalidomide)
[3] = compound: compound 33 (diphenyl IMiD analogue)
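Note: pooled lentiviral library of zinc finger degron-EGFP fusions in mCherry-positive Jurkat cells, FACS-sorted after compound exposure, with degron abundance counted by next-generation sequencing.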

Sequence	log2 fold change of degron read counts [1]	log2 fold change of degron read counts [2]	log2 fold change of degron read counts [3]	log2 fold change of degron read counts (compound: thalidomide)
B1	-1.43	-1.65	-0.206	0.273
B2	-1.95	-1.73	-1.82	0.342
B3	-0.229	-1.86	-1.66	-1.78
B4	-2.57	-1.54	-0.787	-0.966
B5	-1.61	-1.84	-0.993	-1.92
B6	0.138	1.61	0.747	1.9
B7	1.63	2.78	2.99	2.69
B8	1.33	-0.186	-0.695	1.64
B9	1.95	0.368	0.47	0.369
B10	3.33	3.49	2.83	2.54
B11	0.996	3.08	2.1	3.18
B12	3.62	2.62	2.12	1.55
B13	1.38	0.88	1.79	2.5
B14	3.04	3.05	2.54	2.8
B15	1.61	0.446	1.19	2.17
B16	1.9	0.453	2.42	3.62
B17	3.69	3.18	2.48	2.94
B18	-0.648	-0.501	0.784	0.539

Sequence	log2 fold change of degron read counts [1]	log2 fold change of degron read counts [2]	log2 fold change of degron read counts [3]	log2 fold change of degron read counts (compound: thalidomide)
B19	0.561	-1.32	-1.46	-0.827
B20	-2.92	-3.64	-1.71	-2.21
B21	-1.07	-0.0279	2	0.272
B22	2.39	2.34	2.42	2.32
B23	-1.57	-2.42	-1.91	-2.42
B24	-2.36	-3.41	-2.85	-2.58
B25	-0.788	-0.479	1.12	1.04
B26	-2.53	-3.16	-2.34	-2.39
B27	-1.36	-0.758	-1.33	-2.14
B28	3.73	3.72	3.09	2.7
B29	2.12	2.64	2.17	0.382
B30	0.033	0.594	1.15	2.58
B31	2.51	3.37	2.87	3.49
B32	3.31	3.57	2.84	2.33
B33	0.6	1.64	1.55	2.4
B34	2.46	2.07	1.63	3.23
B35	2.67	2.76	2.41	3.53
B36	2.78	2.56	2.08	0.736
